The campaign covered roughly 5,500 compounds. About 2,000 (36%) were called active. About 18% were inconclusive and are not listed. No stated cut-off is given here; in the data, active means normalized growth mostly below about 0.91 (no sharp cut-off); inconclusive means no clear call, values can overlap the other calls; inactive means mostly above about 0.92. Some of the results follow.
Assay: chemical genetic growth profiling, strain panel (AID 1159580);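 further: tested at 20 µM; growth read once vehicle control cultures reached saturation at 30 °C; 1 = growth at the plate median or of vehicle wells; lower values mean less growth of the strain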
Conditions: growth OD
[1] = S. cerevisiae deletion strains, locus YBR229C, strain ROT2, hits give low values
[2] = S. cerevisiae deletion strains, locus YDL101C, strain DUN1, hits give low values
[3] = S. cerevisiae deletion strains, locus YDR150W, strain NUM1, hits give low values
[4] = S. cerevisiae deletion strains, locus YEL061C, strain CIN8, hits give low values
[5] = S. cerevisiae deletion strains, locus YGR229C, strain SMI1, hits give low values
[6] = S. cerevisiae deletion strains, locus YHR030C, strain SLT2, hits give low values
[7] = S. cerevisiae deletion strains, locus YJR043C, strain POL32, hits give low values
[8] = S. cerevisiae deletion strains, locus YJR075W, strain HOC1, hits give low values
[9] = S. cerevisiae deletion strains, locus YLR039C, strain RIC1, hits give low values
[10] = S. cerevisiae deletion strains, locus YLR262C, strain YPT6, hits give low values
[11] = S. cerevisiae deletion strains, locus YMR263W, strain SAP30, hits give low values
[12] = S. cerevisiae deletion strains, locus YMR307W, strain GAS1, hits give low values
[13] = S. cerevisiae deletion strains, locus YNL322C, strain KRE1, hits give low values

Measured: normalized growth

CN(C)/C=C1\CSc2ccc(F)cc2C1=O
inactive: [3] 0.885 | S. cerevisiae deletion strains, locus YLR058C, strain SHM2 (second series), hits give low values 1.01 | [13] 0.995
active: S. cerevisiae deletion strains, locus YAL013W, strain DEP1, hits give low values 0.909 | [1] 0.719 | S. cerevisiae deletion strains, locus YCL061C, strain MRC1, hits give low values 0.812 | [2] 0.291 | S. cerevisiae deletion strains, locus YDL134C, strain PPH21, hits give low values 0.119 | [4] 0.613 | S. cerevisiae deletion strains, locus YGR078C, strain PAC10, hits give low values 0.787 | [5] 0.861 | [6] 0.102 | S. cerevisiae deletion strains, locus YHR087W, strain rtc3, hits give low values 0.753 | [7] 0.908 | [8] 0.74 | S. cerevisiae deletion strains, locus YKL190W, strain CNB1, hits give low values 0.0876 | [9] 0.429 | S. cerevisiae deletion strains, locus YLR085C, strain ARP6, hits give low values 0.154 | [10] 0.517 | S. cerevisiae deletion strains, locus YML094W, strain GIM5, hits give low values 0.658 | S. cerevisiae deletion strains, locus YMR219W, strain ESC1, hits give low values 0.821 | [11] 0.903 | [12] 0.291 | S. cerevisiae deletion strains, locus YNL153C, strain GIM3, hits give low values 0.852 | S. cerevisiae deletion strains, locus YNL298W, strain CLA4 (second series), hits give low values 0.415 | S. cerevisiae deletion strains, locus YNR030W, strain Alg12, hits give low values 0.119 | S. cerevisiae deletion strains, locus YPL055C, strain LGE1, hits give low values 0.787 | S. cerevisiae deletion strains, locus YPL241C, strain CIN2, hits give low values 0.103 | S. cerevisiae deletion strains, locus YPR135W, strain CTF4, hits give low values 0.303 | S. cerevisiae strains, strain wild type, hits give low values 0.491

CC(=O)O[C@@H]1CC2C(C)(C)CCC[C@]2(C)C2CC[C@]3(C)C(=CC(=O)O[C@H]3c3ccoc3)[C@@]21C (stereo partly drawn)
inactive: S. cerevisiae deletion strains, locus YBR021W, strain FUR4, hits give low values 1.02 | [1] 1.01 | S. cerevisiae deletion strains, locus YCL029C, strain bik1, hits give low values 1 | S. cerevisiae deletion strains, locus YDL035C, strain GPR1, hits give low values 1.02 | S. cerevisiae deletion strains, locus YDL074C, strain BRE1, hits give low values 1.01 | [2] 1.01 | S. cerevisiae deletion strains, locus YDL185W, strain tfp1, hits give low values 1.01 | S. cerevisiae deletion strains, locus YDL192W, strain arf1, hits give low values 0.999 | S. cerevisiae deletion strains, locus YDR101C, strain arx1, hits give low values 1.01 | [3] 1.02 | S. cerevisiae deletion strains, locus YDR162C, strain NBP2, hits give low values 1 | S. cerevisiae deletion strains, locus YDR318W, strain mcm21, hits give low values 0.981 | S. cerevisiae deletion strains, locus YDR388W, hits give low values 1.01 | S. cerevisiae deletion strains, locus YDR502C, strain sam2, hits give low values 0.977 | [4] 1.02 | S. cerevisiae deletion strains, locus YER110C, hits give low values 1.01 | S. cerevisiae deletion strains, locus YER155C, strain BEM2, hits give low values 1 | S. cerevisiae deletion strains, locus YER167W, strain BCK2, hits give low values 1.02 | S. cerevisiae deletion strains, locus YGL078C, strain dbp3, hits give low values 0.982 | S. cerevisiae deletion strains, locus YGL086W, strain mad1, hits give low values 0.984 | S. cerevisiae deletion strains, locus YGL248W, strain PDE1, hits give low values 1.01 | S. cerevisiae deletion strains, locus YGR135W, strain pre9, hits give low values 0.978 | [5] 0.97 | S. cerevisiae deletion strains, locus YGR252W, strain gcn5, hits give low values 0.993 | [6] 1.02 | S. cerevisiae deletion strains, locus YHR079C, strain IRE1 (second series), hits give low values 1 | S. cerevisiae deletion strains, locus YHR094C, strain hxt1, hits give low values 1 | S. cerevisiae deletion strains, locus YHR129C, strain ARP1, hits give low values 1.02 | S. cerevisiae deletion strains, locus YHR200W, strain rpn10, hits give low values 1.01 | S. cerevisiae deletion strains, locus YIL066C, strain RNR3, hits give low values 1.02 | S. cerevisiae deletion strains, locus YIL073C, strain SPO22, hits give low values 1.02 | S. cerevisiae deletion strains, locus YIL125W, strain kgd1, hits give low values 1 | S. cerevisiae deletion strains, locus YIR030C, strain dcg1, hits give low values 1 | S. cerevisiae deletion strains, locus YJL095W, strain BCK1, hits give low values 0.97 | S. cerevisiae deletion strains, locus YJL134W, strain LCB3, hits give low values 1.02 | S. cerevisiae deletion strains, locus YJL168C, strain set2, hits give low values 0.994 | S. cerevisiae deletion strains, locus YJL187C, strain SWE1 (second series), hits give low values 1 | [7] 1.05 | [8] 1.01 | S. cerevisiae deletion strains, locus YKL009W, strain mrt4, hits give low values 1.03 | S. cerevisiae deletion strains, locus YKL068W, hits give low values 0.989 | S. cerevisiae deletion strains, locus YKL085W, strain MDH1 (second series), hits give low values 1.01 | S. cerevisiae deletion strains, locus YKL085W, strain MDH1, hits give low values 1.01 | S. cerevisiae deletion strains, locus YKR001C, strain vps1, hits give low values 0.967 | [9] 0.902 | S. cerevisiae deletion strains, locus YLR058C, strain SHM2, hits give low values 1.01 | S. cerevisiae deletion strains, locus YLR102C, strain apc9, hits give low values 1 | [10] 0.928 | S. cerevisiae deletion strains, locus YLR268W, strain sec22, hits give low values 0.973 | S. cerevisiae deletion strains, locus YLR330W, strain CHS5, hits give low values 1.02 | S. cerevisiae deletion strains, locus YLR342W, strain FKS1 (second series), hits give low values 0.983 | S. cerevisiae deletion strains, locus YLR371W, strain rom2, hits give low values 1 | S. cerevisiae deletion strains, locus YLR418C, strain cdc73, hits give low values 0.941 | S. cerevisiae deletion strains, locus YML016C, strain PPZ1, hits give low values 1.02 | S. cerevisiae deletion strains, locus YML032C, strain rad52, hits give low values 0.99 | S. cerevisiae deletion strains, locus YML124C, strain tub3, hits give low values 0.993 | S. cerevisiae deletion strains, locus YMR078C, strain ctf18, hits give low values 0.986 | S. cerevisiae deletion strains, locus YMR223W, strain ubp8, hits give low values 0.983 | [11] 1.02 | [12] 1.09 | S. cerevisiae deletion strains, locus YNL067W, strain RPL9B, hits give low values 1.01 | S. cerevisiae deletion strains, locus YNL128W, strain TEP1, hits give low values 1.03 | S. cerevisiae deletion strains, locus YNL233W, strain BNI4, hits give low values 0.948 | S. cerevisiae deletion strains, locus YNL250W, strain rad50, hits give low values 0.968 | S. cerevisiae deletion strains, locus YNL271C, strain bni1, hits give low values 1 | S. cerevisiae deletion strains, locus YNL298W, strain CLA4, hits give low values 0.992 | S. cerevisiae deletion strains, locus YNL307C, strain MCK1, hits give low values 0.992 | [13] 1.02 | S. cerevisiae deletion strains, locus YNR052C, strain pop2, hits give low values 0.993 | S. cerevisiae deletion strains, locus YOL006C, strain TOP1, hits give low values 1.06 | S. cerevisiae deletion strains, locus YOL012C, strain htz1 0.86 | S. cerevisiae deletion strains, locus YOL147C, strain pex11, hits give low values 1.01 | S. cerevisiae deletion strains, locus YOR061W, strain CKA2, hits give low values 1.01 | S. cerevisiae deletion strains, locus YOR069W, strain VPS5, hits give low values 1.02 | S. cerevisiae deletion strains, locus YOR136W, strain idh2, hits give low values 0.997 | S. cerevisiae deletion strains, locus YOR144C, strain elg1, hits give low values 0.999 | S. cerevisiae deletion strains, locus YOR184W, strain ser1, hits give low values 0.982 | S. cerevisiae deletion strains, locus YOR316C, strain cot1, hits give low values 1 | S. cerevisiae deletion strains, locus YPR119W, strain clb2, hits give low values 0.985 | S. cerevisiae deletion strains, locus YPR141C, strain kar3, hits give low values 1.01 | S. cerevisiae deletion strains, locus YPR163C, strain tif3, hits give low values 0.994 | S. cerevisiae deletion strains, locus YPR167C, strain met16, hits give low values 0.998 | S. cerevisiae deletion strains, strain wtn01, hits give low values 0.996
